High-throughput results from PubChem BioAssay.
PTAP TSG101 blk – blocks PTAP/TSG101 interaction to inhibit HIV-1 budding; Q99816; Fluorescence polarization, FITC-PTAP peptide / Tsg101 binding; Potency, µM (doses to about 115 µM), without a hit: at the top dose activity change, negative = inhibition, hits mostly inhibitors; 340,000 tested, under 10 active; AID 493005; active means well fitted inhibition curve with a large enough effect in the main read-out, with a control signal flat, not every such curve was filed as active; inconclusive means small, poorly fitted or top-dose-only effect, or effect the other way, or a change in a side signal; inactive means no such curve, though single readings can be large or run the other way; further: % of control where 0% means no effect
Target sequence (Q99816 whole entry, looked up): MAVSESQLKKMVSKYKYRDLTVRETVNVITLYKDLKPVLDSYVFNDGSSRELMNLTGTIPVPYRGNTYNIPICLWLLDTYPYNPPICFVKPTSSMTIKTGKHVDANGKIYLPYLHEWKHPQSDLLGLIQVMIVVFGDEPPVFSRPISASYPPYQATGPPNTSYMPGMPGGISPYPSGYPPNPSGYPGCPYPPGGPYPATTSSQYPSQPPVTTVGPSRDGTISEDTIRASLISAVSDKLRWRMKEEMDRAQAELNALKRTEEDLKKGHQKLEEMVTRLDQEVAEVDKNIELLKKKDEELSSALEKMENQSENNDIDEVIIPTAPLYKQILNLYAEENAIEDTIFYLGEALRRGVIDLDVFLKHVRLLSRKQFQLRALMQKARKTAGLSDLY
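Fluorescence anisotropy tracks displacement of a FITC-tagged PTAP peptide (50 nM) from the Tsg101 binding domain (10 uM), following a 20 min room-temperature incubation at pH 7.5.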
SW480 rereplic – induces DNA re-replication in SW480 colon adenocarcinoma cells | AID 624297 | Potency, µM (series often up to 46.1 µM), for the others: top-dose re-replication activation, actives largely listed as activators | SW480 DNA re-replication, Hoechst DNA content imaging, 48 h | hit rate 1.8% among 340,000; further: % of control where 0% means no effect; nearly all actives have a fitted effect of over 55% in size
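First, 250 cells per well were seeded. Next, compound or vehicle (23 nL) was pinned in, plates sat 48 hr at 37 C. Finally Hoechst was added for 40 min before fluorescence scanning.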
KB-V1 MDR tox – kills drug-selected multidrug resistant KB-V1 cells; KB-V1 MDR cells viability, CellTiter-Glo, 72 h; Potency, µM (highest dose often 46.1 µM), actives largely listed as cytotoxic; hit rate 3.4% among 400,000; AID 1347076; further: on the % scale 0 is the no-effect control and ±100 the full control effect; nearly all actives have a fitted effect of over 60% in size
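Cytotoxicity via CellTiter-Glo luminescence after 72 h compound exposure at 37 degrees C. Cells: drug-selected KB-V1 line, DMEM phenol-red free plus 10% FBS. Compounds tested at multiple concentrations; normalized data fitted to concentration-effect curves.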
MCF10A rereplic – DNA re-replication induction in MCF 10a cells; MCF 10A DNA re-replication, Hoechst nuclear intensity, 48 h; Potency, µM (doses to about 46.1 µM), inactives show at the top dose activity, positive = re-replication, usual class: activators; hit rate 2.9% among 350,000; AID 624296; further: % of control where 0% means no effect; nearly all actives have a fitted effect of over 50% in size
PINK1 modulator – modulators of PINK1 expression; PINK1 immunofluorescence, high-content cytometry, 24 h; Potency, µM (top dose mostly 76.6 µM), inactives show at the top dose activation (PINK1 increase), actives largely listed as activators; hit rate 0.2% among 410,000; AID 624263; active means well fitted activation curve with a large enough effect; inconclusive means small, poorly fitted or top-dose-only effect; cell line not stated here; further: % of control where 0% means no effect; nearly all actives have a fitted effect of over 65% in size
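Compound titrations (5 concentrations, 24 h) on a stable cell line; DMSO and CCCP controls. Endpoint: fixed-cell PINK1 immunofluorescence with mitochondrial, cell and nuclear markers, scanned by microplate cytometer.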
KB-3-1 tox – KB-3-1 parental cell cytotoxicity; KB-3-1 viability, CellTiter-Glo ATP luminescence, 72 h; Potency, µM (series often up to 46.1 µM), hits mostly cytotoxic; hit rate 1.4% among 400,000; AID 1347075; further: on the % scale 0 is the no-effect control and ±100 the full control effect; nearly all actives have a fitted effect of over 60% in size
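Luminescent ATP read-out (CellTiter-Glo) measures survival of drug-naive KB-3-1 cells after 72 h compound exposure at 37 °C. Titration series was screened from lowest to highest concentration, with DMSO vehicle plates as background controls.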
* marks the source's active call; other numbers are inactive results; i = inactive; ? = inconclusive; / = not tested or not shown; ! = not confirmed by another sample; [ ] = dose if it differs, or a comment. Most compounds without a hit are left out; they make up all but 6.8% or so of the library. Unless noted, the call rests on the fitted dose curve; in most records, active means well fitted curve in the direction sought with a large enough effect; inconclusive means small, poorly fitted or top-dose-only effect, or another doubt; inactive means no such curve, though single readings can be large; an effect the other way counts as inactive or inconclusive. Potency means the concentration at half of the fitted maximal effect.

SMILES	PTAP TSG101 blk	SW480 rereplic	KB-V1 MDR tox	MCF10A rereplic	PINK1 modulator	KB-3-1 tox
N#Cc1c(NC2CCCCC2)nc(-c2ccco2)c2c1CCCC2	-1.6%	13µM*	i	16.4µM*	7.5%	?
COc1cc(-c2cc(-c3ccc(O)cc3)nc(N)c2C#N)ccc1O	-0.7%	-12.4%	?	?	0.1%	?
Cc1cccc(Nc2ncnc3c2cnn3Cc2ccccc2)c1	-2.8%	-1.7%	i	1.6%	3.4%	i
CCc1nc2ccc(C(=O)Nc3cc(-c4ccccc4)ccc3OC)cn2c1N(CC)CCN(C)C	/	/	?	/	-0.6%	?
CC1CCc2c(sc3nc(C4CC4)nc(N4CCN(C(=O)c5ccco5)CC4)c23)C1 (stereo not drawn)	-5.4%	?	?	16.4µM*	10.5%	?
COc1ccc(NC(=O)CC2C(=O)N(c3ccccc3)C(=O)N2CCc2sccc2C)cc1 (stereo not drawn)	/	/	i	/	0.2%	i
CN(C)CC1CCC/C(=C/c2ccc(Cl)cc2)C1=O (stereo not drawn)	0.1%	?	?	18.4µM*	-5.6%	?
Oc1ccc(/C=C/c2nc(-c3ccccc3O)n(-c3ccccc3)n2)cc1	-5.7%	?	?	16.4µM*	?	i
Cc1cccc(-n2cnc3cc(C(=O)N4CCc5ccccc54)ccc32)c1	-5.0%	3.2%	13µM*	2.0%	10.0%	i
Cc1ccccc1C(=O)NCC(=O)N1CCN(C/C=C/c2ccccc2)CC1	-1.9%	-4.2%	i	-1.3%	-0.1%	i
CCCCN(C)CCCNC(=O)Cn1nc(CC)n2c(cc3sc(C)cc32)c1=O	/	/	/	/	1.1%	/
CC(=O)N1CCc2nc3sc(C(=O)Nc4ccc(Cl)cc4F)c(N)c3c(C(F)(F)F)c2C1	/	/	i	/	?	i
Cc1ccc(CCNC(=O)c2ccc(CSCc3ccccc3C)o2)cc1	/	/	/	/	0.6%	/
Cc1cccc(-n2c3nc(=O)[nH]c(=O)c-3cc3ccc(Cl)cc32)c1C	/	/	i	/	0.2%	i
Cc1ccc(S(=O)(=O)Oc2ccccc2/C=N/NC(N)=S)cc1	-4.3%	37.7%	?	?	14.0%[38.3 µM]	6.51µM*
CC(=O)NCCNC(=O)C1(C)Cc2c(-c3ccc(C(N)=O)cc3)ccnc2O1 (stereo not drawn)	/	/	i	/	1.9%	i
Cc1cc(C)c(NC(=O)CCCn2c(C)c3cnn(-c4ccccc4)c(=O)c3c2C)c(C)c1	/	/	i	/	0.0%	i
Nc1nc(Nc2ccc(Cl)cc2)nc(NCc2ccco2)c1[N+](=O)[O-]	-0.2%	-122.3%	16.4µM*	?	1.1%	i
O=C(/C(=C/O)N=Nc1ccccc1)c1ccncc1	0.1%	2.0%	i	?	3.9%	i
CCOC(=O)N1CCN(S(=O)(=O)c2ccc(C(=O)Nc3nc4ccc(F)cc4s3)cc2)CC1	-0.4%	6.8%	?	16.4µM*	6.6%	?
COc1ccc(CNC(=O)c2cnc(N3CCCC3)nc2C)cc1	/	/	i	/	0.6%	i
Nc1c(C(=O)C2CC2)sc2nc3c(cc12)CCC3	-2.7%	?	i	14.6µM*	0.9%	i
Cn1nnnc1Sc1ncnc2scc(-c3ccc(F)cc3)c12	-7.8%	10.3µM*	?	?	-0.4%	8.2µM*!
Cc1cc(C(=O)N2CCN(C/C=C/c3ccccc3)CC2)cs1	-1.7%	-4.8%	16.4µM*	5.1%	-0.7%	i
CCOC(=O)c1c(NC(=O)CSc2nc3ccccc3s2)sc(C)c1C	-2.8%	-0.2%	13µM*	?	1.5%	i
SMILES	PTAP TSG101 blk	SW480 rereplic	KB-V1 MDR tox	MCF10A rereplic	PINK1 modulator	KB-3-1 tox
CCOC(=O)c1sc2ncn(CC(=O)Nc3cc(C)cc(C)c3)c(=O)c2c1C	/	/	i	/	1.6%	i
Cc1cc(C(=O)N/N=C/c2ccc(C)o2)c2ccccc2n1	-0.5%	5.8µM*	?	1.84µM*	12.0%	1.3µM*
Cc1cccc(C)c1NC(=O)Cn1c(=O)n(Cc2ccc3c(c2)OCO3)c(=O)c2oc3ccccc3c21	/	/	/	/	1.4%	/
CC1CCc2onc(C(=O)Nc3ccc(Cl)cc3)c2C1 (stereo not drawn)	/	/	/	/	24.5%	/
O=C(/C=C/c1ccco1)NC(=S)Nc1ccc(C(=O)O)cc1	-5.1%	-5.3%	i	7.3%	1.4%	i
COC12NC(=O)N(C)C1(OC)C(=O)N(C)C(=O)N2C (stereo not drawn)	-1.0%	0.651µM*	i	?	4.9%	i
c1ccc(-c2cc(-c3nn4c(-c5ccco5)nnc4s3)c3ccccc3n2)cc1	-7.6%	?	i	8.5%	22.8%[38.3 µM]	i
COc1ccc2cc1Oc1ccc(cc1)C[C@H]1c3c(cc(OC)c4c3Oc3c(ccc5c3[C@H](C2)N(C)CC5)O4)CCN1C	-7.9%	?	?	?	-0.5%	i
O=C(NCc1ccc(F)cc1)C(=O)Nc1nc(C23CC4CC(CC(C4)C2)C3)cs1	-5.3%	?	9.2µM*	18.4µM*	16.2%	?
COc1cccc(CNc2nc3cc(-c4cccc(Cl)c4)sc3c(=O)n2C)c1OC	/	/	8.2µM*	/	0.8%	14.6µM*
CCN(CC)c1ccc(/C=C/c2sc3ccccc3[n+]2CCCCI)cc1	/	/	?	/	31.6µM*	?
COc1cc(-c2cc(OC)c3c(C)oc(C)c3c(=O)c2)ccc1OC(=O)c1ccccc1C	/	/	/	/	0.4%	/
COc1cc(OCc2ccccc2)c(C(=O)/C=C/c2ccc3c(c2)OCO3)c(OC)c1OC	-10.1%	?	?	14.6µM*	0.3%	?
Cc1ccc(C(C)(C)C)cc1S(=O)(=O)N1CCC(C(=O)N2CCN(c3ccc(O)cc3)CC2)CC1	-2.2%	9.6%	14.6µM*	?	-1.9%	?
O=C(NCCc1nc2ccccc2n1CCCOc1ccc2ccccc2c1)C1CCCCC1	/	/	i	/	?	i
CCOc1cc2c3c(c1)C1(C(=O)N3C(C)(C)CC2C)C(C#N)=C(N)N2C(=C1C#N)Nc1ccccc12 (stereo not drawn)	0.7%	1.6%	i	16.4µM*	-0.9%	i
CCN(c1ccccc1)S(=O)(=O)c1ccc(NC(=O)c2cc(=O)c3ccc(C)c(C)c3o2)cc1	/	/	i	/	0.0%	i
COC(=O)c1c(SC)nc2ccccc2c1OCc1ccccc1C	/	/	i	/	5.1%	i
CC(C)(C)c1ccc(OCc2nnc(-c3ccccc3)o2)cc1	/	/	i	/	8.0%	i
